Screening results as filed in PubChem.
Sfp PPTase inh – blocks B. subtilis Sfp PPTase activity. Biochemical Sfp PPTase activity, qHTS. Potency, µM, most hits filed as inhibitors. actives 3.5% (n = 310,000). Q9F4F7;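 further: the enzyme is Sfp with the accession as filed and its product quenches rhodamine fluorescence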
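Step 1, compound plus 15 nM Sfp-PPTase, 15 min, room temperature. Step 2, add rhodamine-CoA (5 uM) and BHQ-2-YbbR (12.5 uM). Step 3, read 525/598 nm fluorescence at 0 and 30 min.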
JMJD2A Tudor – blocks the human JMJD2A Tudor domain; actives 4.4% (n = 390,000); AlphaScreen JMJD2A-Tudor / H3K4me3 peptide binding; AID 504339; Potency, µM (highest dose often 114 µM), hits mostly inhibitors; O75164; further: nearly all actives have a fitted effect of over 50% in size
Target sequence (O75164 whole entry, looked up, the tested form may be a part): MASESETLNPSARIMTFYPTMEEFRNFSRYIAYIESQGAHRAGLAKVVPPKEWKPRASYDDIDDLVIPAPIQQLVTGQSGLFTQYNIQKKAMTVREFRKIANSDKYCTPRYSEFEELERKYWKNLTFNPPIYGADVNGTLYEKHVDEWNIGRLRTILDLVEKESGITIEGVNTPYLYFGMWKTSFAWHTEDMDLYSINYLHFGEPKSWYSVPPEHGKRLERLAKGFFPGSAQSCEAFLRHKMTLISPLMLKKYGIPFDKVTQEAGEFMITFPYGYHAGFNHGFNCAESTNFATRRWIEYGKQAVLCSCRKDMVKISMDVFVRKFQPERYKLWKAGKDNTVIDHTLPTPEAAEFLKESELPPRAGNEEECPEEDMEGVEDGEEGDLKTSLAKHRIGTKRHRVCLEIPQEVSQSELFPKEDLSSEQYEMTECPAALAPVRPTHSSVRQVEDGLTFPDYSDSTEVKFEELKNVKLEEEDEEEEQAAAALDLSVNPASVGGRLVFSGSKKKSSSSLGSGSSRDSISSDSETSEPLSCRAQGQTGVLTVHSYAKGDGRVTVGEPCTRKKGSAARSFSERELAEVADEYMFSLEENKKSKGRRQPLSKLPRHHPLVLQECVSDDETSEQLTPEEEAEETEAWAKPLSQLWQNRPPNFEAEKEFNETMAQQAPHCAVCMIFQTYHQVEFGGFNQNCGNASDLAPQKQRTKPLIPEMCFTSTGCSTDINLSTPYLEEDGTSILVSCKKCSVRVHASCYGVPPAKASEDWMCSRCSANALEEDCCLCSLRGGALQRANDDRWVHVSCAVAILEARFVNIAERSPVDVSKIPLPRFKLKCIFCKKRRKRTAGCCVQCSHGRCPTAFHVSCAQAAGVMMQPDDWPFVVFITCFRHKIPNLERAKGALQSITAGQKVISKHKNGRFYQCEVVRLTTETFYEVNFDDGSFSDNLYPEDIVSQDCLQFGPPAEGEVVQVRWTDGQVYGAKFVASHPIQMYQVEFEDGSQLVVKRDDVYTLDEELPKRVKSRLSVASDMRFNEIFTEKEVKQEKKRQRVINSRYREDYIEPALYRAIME
L3MBTL1 inh – blocks human L3MBTL1; Potency, µM (highest dose often 57.1 µM), actives largely listed as inhibitors; actives 0.66% (n = 230,000); AID 485360; AlphaScreen L3MBTL1–H3K9me1 peptide binding; further: nearly all actives have a fitted effect of over 60% in size
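Displacement of a biotinylated histone H3(1-15) peptide monomethylated at Lys9 (75 nM) from L3MBTL1 (50 nM) was measured by AlphaScreen after a 30 min room-temperature compound incubation; cefsulodin titration served as intraplate control.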
G9a inh – inhibitors of human histone lysine methyltransferase G9a. Q96KQ7. G9a H3K9 monomethylation, AlphaScreen, 2 h. Potency, µM (series often up to 102 µM), most hits filed as inhibitors. actives 8.8% (n = 350,000). AID 504332; further: nearly all actives have a fitted effect of over 75% in size
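Readings reflect AlphaScreen signal from monomethyl-H3K9 antibody detection. HMT at 20 nM; substrate b-H3K9 500 nM; cofactor SAM 20 uM; 2 h RT reaction; compounds tested as titrations in qHTS with 15 min preincubation.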
HP1b binding inh – inhibitors of HP1-beta chromodomain binding to methylated histone tails; actives 0.56% (n = 390,000); Potency, µM (highest dose often 114 µM), actives largely listed as inhibitors; AlphaScreen HP1-beta / biotin-H3K9me3 peptide binding; P83916; further: nearly all actives have a fitted effect of over 70% in size
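HP1-beta protein (50 nM final) preincubated 30 min at room temperature with biotinylated H3(1-18)K9me3 peptide (50 nM) in PBS pH 7.4, 0.01% Tween-20, then compound added for 30 min. AlphaScreen streptavidin donor/nickel chelate acceptor beads (10 ug/mL final), 30 min dark, luminescence read.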
BAZ2B block – BAZ2B (human) inhibition; Q9UIF8; AlphaScreen BAZ2B-H3K14Ac peptide displacement; Potency, µM (top dose mostly 114 µM), hits mostly inhibitors; actives 4.4% (n = 360,000); AID 504333; further: nearly all actives have a fitted effect of over 60% in size
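Compounds, titrated to a top concentration of 110 uM, were incubated 30 min at room temperature with preformed BAZ2B/acetyl-K14 H3 peptide complex (50 nM each). Proximity signal was measured by AlphaScreen after 20 min with beads.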
Large screens that a line does not name were inactive; ! = not active in a repeat. The list is not random: actives were taken first. Their share in the collection is about 12%. The call rests on the fitted dose curve; in most records, active means well fitted curve in the direction sought with a large enough effect; inconclusive means small, poorly fitted or top-dose-only effect, or another doubt; inactive means no such curve, though single readings can be large; an effect the other way counts as inactive or inconclusive.

CCOc1ccc(CCNC(=O)c2nc(-c3cccc(F)c3)n3c2CCCCC3)cc1OCC	JMJD2A Tudor 50.1µM, G9a inh 28.2µM, HP1b binding inh inconclusive, BAZ2B block 17.8µM (no result: Sfp PPTase inh, L3MBTL1 inh)
CCN(CC)CCNC(=O)c1cn(-c2ccccc2)nc1-c1cccs1	BAZ2B block inconclusive (no result: L3MBTL1 inh)
CCOc1ccc(NC(=S)Nc2ccc3nsnc3c2)cc1	Sfp PPTase inh inconclusive, G9a inh inconclusive, HP1b binding inh inconclusive
Cc1ccc(NS(=O)(=O)c2cc(NC(=O)c3ccc4c(c3)NC(=O)CS4)ccc2Cl)c(C)c1	Sfp PPTase inh 15.8µM, G9a inh 2.82µM, HP1b binding inh inconclusive
O=C1OC(c2ccccc2)(c2ccccc2)c2ccccc21	none (no result: Sfp PPTase inh, L3MBTL1 inh, G9a inh, BAZ2B block)
COc1ccc(-c2nc3n(n2)C(c2ccc(OC)cc2)C(C(=O)Nc2cccnc2)=C(C)N3)cc1 (configuration not stated)	none (no result: Sfp PPTase inh, L3MBTL1 inh)
CCN(CC)CCCN1C(=O)C(O)=C(C(=O)c2sc(C)nc2C)C1c1ccc(C)o1 (configuration not stated)	none (no result: JMJD2A Tudor, HP1b binding inh)
CC[N+](C)(CC)CC(O)COCC1COc2ccccc2O1 (configuration not stated)	G9a inh 6.3µM
Cc1nn(CCC(=O)NNC(=S)Nc2ccc([N+](=O)[O-])cc2)c(C)c1[N+](=O)[O-]	G9a inh 8.9µM
CCC(C)NC(=O)CCc1c(C)nc2c(c(C)nn2-c2ccc(C)cc2)c1C (configuration not stated)	none (no result: Sfp PPTase inh, L3MBTL1 inh)
COC(=O)c1ccc(NC(=O)CN2C(=O)CNC2=O)cc1	G9a inh 13µM (no result: L3MBTL1 inh)
Cc1ccc(/C=C/C(=O)OCC(=O)NCc2ccccc2)o1	G9a inh 45µM (no result: Sfp PPTase inh)
O=C(CCCCCBr)N1CCC(CC2CC(c3cccc(Br)c3)=NO2)(C(=O)NCC2CCCCC2)CC1 (configuration not stated)	JMJD2A Tudor inconclusive, G9a inh 50µM
CCOC(=O)c1[nH]c(C)c(C)c1C	JMJD2A Tudor 79µM, BAZ2B block inconclusive
COc1ccc(NC(=S)Nc2cccc3cnccc23)cc1	Sfp PPTase inh inconclusive, G9a inh 25µM
CC(=O)c1sc2nc(CSc3nncn3C)[nH]c(=O)c2c1C	none
C=CCn1c(CC(=O)OC)csc1=Nc1ccc(C(C)=O)cc1	G9a inh inconclusive, BAZ2B block inconclusive
Cc1nc(C)c(-c2ccc(SCC(=O)Nc3ccc(Br)cc3)nn2)s1	none (no result: Sfp PPTase inh, L3MBTL1 inh)
Cc1ccc(S(=O)(=O)Nn2c(O)c(C=C3N=c4ccccc4=N3)sc2=S)cc1	JMJD2A Tudor inconclusive, G9a inh inconclusive
O=C(O)c1ccc(CNCc2ccccc2Cl)s1	none (no result: Sfp PPTase inh, L3MBTL1 inh)
O=C(O)c1ccc(CSc2ncnc3c2cnn3Cc2ccccc2)cc1	none (no result: G9a inh)
CC(C(=O)NCc1ccccc1F)n1ccc2cc(S(=O)(=O)N3CCCC3)ccc21 (configuration not stated)	none (no result: Sfp PPTase inh, L3MBTL1 inh)
COc1ccc(OC)c(-c2csc(NC(=O)CSc3ccc(Br)cc3)n2)c1	BAZ2B block inconclusive
Cc1ccc(C)c(N2CCN(C(=O)c3cc4c(=O)n(Cc5cccs5)ccc4nc3C)CC2)c1	JMJD2A Tudor inconclusive (no result: Sfp PPTase inh, L3MBTL1 inh)
CN(C)c1cc(-c2ccc(Br)cc2)oc(=O)c1Cl	G9a inh 50.1µM, BAZ2B block inconclusive
CCC(=O)c1ccc2c(c1)N(CCCN(C)C)c1ccccc1S2	G9a inh 14µM! (no result: L3MBTL1 inh, BAZ2B block)
O=C(N/N=C/C(Br)=C\c1ccccc1)c1ccc2nc[nH]c2c1	Sfp PPTase inh 50.1µM
C/C=C/C=C\C(=O)Nc1cccc(C2=NOC3(C2)C[C@@H](C(N)=O)N(C(=O)c2cc([N+](=O)[O-])cc([N+](=O)[O-])c2C)C3)c1 (some centres not stated)	Sfp PPTase inh 25µM (no result: L3MBTL1 inh)
CCOC(=O)c1[nH]c2c(c1-c1ccc(OC)cc1)C(=O)CC(c1ccc(OC)c(OC)c1)C2 (configuration not stated)	G9a inh 50µM, BAZ2B block inconclusive
O=C(NNC(=S)Nc1ccc(Br)cc1)c1ccc(N2CCOCC2)c([N+](=O)[O-])c1	JMJD2A Tudor inconclusive, G9a inh 11µM, HP1b binding inh inconclusive
Cc1ccc(C(=O)NCC(=O)OC(C)C(=O)Nc2ccc(N(C)C)cc2)s1 (configuration not stated)	G9a inh 40µM (no result: L3MBTL1 inh)
C(=N\n1cnnc1SCc1ccccc1)/c1ccco1	G9a inh 56.2µM
CSc1ncccc1C(=O)NC1CCCCCCC1	none (no result: L3MBTL1 inh)
COc1cc2cc(CN(Cc3nnnn3Cc3ccccc3)CC3CCCO3)c(=O)[nH]c2cc1OC (configuration not stated)	Sfp PPTase inh 56µM
COc1cc(C(=O)NCC(c2ccc3c(c2)OCO3)N2CCOCC2)cc(OC)c1OC (configuration not stated)	none (no result: Sfp PPTase inh, L3MBTL1 inh)
COc1cc2c(cc1OC)C(COc1cc(C)cc(C)c1)N(C(=O)C(C)(C)C)CC2 (configuration not stated)	none (no result: Sfp PPTase inh, L3MBTL1 inh)
COc1ccccc1/C=C/CN1CCN(c2ccccc2)CC1	JMJD2A Tudor 22µM, G9a inh 11µM, HP1b binding inh inconclusive, BAZ2B block 50µM (no result: L3MBTL1 inh)
COc1ccc(CCCn2ncc3c2nc(N)n2nc(-c4ccco4)nc32)cc1	G9a inh inconclusive (no result: JMJD2A Tudor, L3MBTL1 inh, HP1b binding inh, BAZ2B block)
COc1cccc(-n2cc(C(=O)Nc3cc(OC)c(OC)c(OC)c3)c3ccccc3c2=O)c1	none (no result: Sfp PPTase inh, L3MBTL1 inh)
CC(C)c1nnc(NC(=O)CN2C(=O)c3ccccc3C2=O)s1	none (no result: G9a inh)
O=C1c2ccccc2C(=O)N1CC(O)Cn1nnc2ccccc21 (configuration not stated)	none
Cc1ccc(NC(=O)COC(=O)Cc2c[nH]c3ccccc23)cc1F	JMJD2A Tudor inconclusive, G9a inh 35µM (no result: Sfp PPTase inh)
CCOc1ccc(C2/C(=C(\O)c3c(C)[nH]c(C(=O)OC)c3C)C(=O)C(=O)N2CCN(C)C)cc1 (configuration not stated)	JMJD2A Tudor 35.5µM, G9a inh 44.7µM
C=CCN(CC=C)C(=S)Nc1ccc2nsnc2c1	Sfp PPTase inh 12.6µM, L3MBTL1 inh 8.91µM, G9a inh 17.8µM
CCN1CCCC1CNC(=O)c1ccc(N2CCOCC2)c(NS(=O)(=O)c2ccc(OC)cc2)c1 (configuration not stated)	G9a inh 50µM (no result: L3MBTL1 inh)
COc1ccc(S(=O)(=O)NCC(c2cccnc2)N2CCN(c3ccc(F)cc3)CC2)cc1C (configuration not stated)	JMJD2A Tudor inconclusive, G9a inh inconclusive, BAZ2B block inconclusive
Cc1ccc(C(=O)Cn2cncn2)cc1	G9a inh 50µM
Cc1oc2ncn(C)c(=O)c2c1C(=O)NCCCN(Cc1ccccc1)C(C)C	none (no result: Sfp PPTase inh, L3MBTL1 inh)
